# Values joined by “and” are separate entries in the source; they are usually repeats but may differ in a detail not shown here. Equal values may be shown once. Out of some 5,500 compounds screened, about 2,000 (36%) were called active. Inconclusive results (about 18%) are left out. Some of the results follow. Unmarked numbers belong to inactive results. Cut-off read from the data, not from the text of the source: active = normalized growth mostly below about 0.91 (no sharp cut-off); inconclusive = no clear call, values can overlap the other calls; inactive = mostly above about 0.92.
# Test: chemical genetic growth profiling, strain panel (AID 1159580);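 note: tested at 20 µM; growth read once vehicle control cultures reached saturation at 30 °C; 1 = growth at the plate median or of vehicle wells; lower values mean less growth of the strain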
# Settings: S. cerevisiae deletion strains, growth OD
structure (smiles),measurement,setting,value
C[C@H]1COc2c(N3CCN(C)CC3)c(F)cc3c(=O)c(C(=O)O)cn1c23,normalized growth,"locus YAL013W, strain DEP1, stronger effect = lower value",1
same,normalized growth,"locus YAL021C, strain ccr4, stronger effect = lower value",1.02
same,normalized growth,"locus YAL026C, strain drs2, stronger effect = lower value",1.03
same,normalized growth,"locus YAL030W, strain snc1, stronger effect = lower value",1.02
same,normalized growth,"locus YBR009C, strain hhf1, stronger effect = lower value",1.01
same,normalized growth,"locus YBR021W, strain FUR4, stronger effect = lower value",0.995
same,normalized growth,"locus YBR023C, strain chs3, stronger effect = lower value",1.02
same,normalized growth,"locus YBR171W, strain sec66, stronger effect = lower value",1.04
same,normalized growth,"locus YBR229C, strain ROT2, stronger effect = lower value",1
same,normalized growth,"locus YBR231C, strain swc5, stronger effect = lower value",1.02
same,normalized growth,"locus YBR279W, strain paf1, stronger effect = lower value",1.02
same,normalized growth,"locus YCL011C, strain gbp2, stronger effect = lower value",0.259 (active)
same,normalized growth,"locus YCL016C, strain dcc1, stronger effect = lower value",1.02
same,normalized growth,"locus YCL029C, strain bik1, stronger effect = lower value",1.02
same,normalized growth,"locus YCL061C, strain MRC1, stronger effect = lower value",1.04
same,normalized growth,"locus YCL069W, strain vba3, stronger effect = lower value",1.02
same,normalized growth,"locus YCR088W, strain abp1, stronger effect = lower value",1.02
same,normalized growth,"locus YDL005C, strain med2, stronger effect = lower value",1.04
same,normalized growth,"locus YDL035C, strain GPR1, stronger effect = lower value",1.02
same,normalized growth,"locus YDL040C, strain nat1, stronger effect = lower value",1.02
same,normalized growth,"locus YDL074C, strain BRE1, stronger effect = lower value",1.01
same,normalized growth,"locus YDL101C, strain DUN1, stronger effect = lower value",0.999
same,normalized growth,"locus YDL134C, strain PPH21, stronger effect = lower value",1.01
same,normalized growth,"locus YDL185W, strain tfp1, stronger effect = lower value",1.02
same,normalized growth,"locus YDL192W, strain arf1, stronger effect = lower value",1.02
same,normalized growth,"locus YDR001C, strain nth1, stronger effect = lower value",1.02
same,normalized growth,"locus YDR069C, strain doa4, stronger effect = lower value",1.04
same,normalized growth,"locus YDR101C, strain arx1, stronger effect = lower value",1.01
same,normalized growth,"locus YDR137W, strain rgp1, stronger effect = lower value",0.989
same,normalized growth,"locus YDR150W, strain NUM1, stronger effect = lower value",0.999
same,normalized growth,"locus YDR159W, strain sac3, stronger effect = lower value",1.03
same,normalized growth,"locus YDR162C, strain NBP2, stronger effect = lower value",0.989
same,normalized growth,"locus YDR195W, strain ref2",0.993
same,normalized growth,"locus YDR297W, strain sur2, stronger effect = lower value",1.02
same,normalized growth,"locus YDR318W, strain mcm21, stronger effect = lower value",1.02
same,normalized growth,"locus YDR334W, strain swr1, stronger effect = lower value",1.01
same,normalized growth,"locus YDR335W, strain msn5, stronger effect = lower value",1.02
same,normalized growth,"locus YDR388W, stronger effect = lower value",1.01
same,normalized growth,"locus YDR392W, strain spt3, stronger effect = lower value",1.04
same,normalized growth,"locus YDR502C, strain sam2, stronger effect = lower value",1.01
same,normalized growth,"locus YEL003W, strain gim4, stronger effect = lower value",1.01
same,normalized growth,"locus YEL037C, strain rad23, stronger effect = lower value",1.03
same,normalized growth,"locus YEL061C, strain CIN8 (second series), stronger effect = lower value",1.04
same,normalized growth,"locus YEL061C, strain CIN8, stronger effect = lower value",0.993
same,normalized growth,"locus YER015W, strain faa2, stronger effect = lower value",1.01
same,normalized growth,"locus YER016W, strain bim1, stronger effect = lower value",1.02
same,normalized growth,"locus YER110C, stronger effect = lower value",1.02
same,normalized growth,"locus YER111C, strain swi4, stronger effect = lower value",1.03
same,normalized growth,"locus YER155C, strain BEM2 (second series), stronger effect = lower value",1.03
same,normalized growth,"locus YER155C, strain BEM2, stronger effect = lower value",1.01
same,normalized growth,"locus YER167W, strain BCK2, stronger effect = lower value",1
same,normalized growth,"locus YFR010W, strain ubp6, stronger effect = lower value",1.03
same,normalized growth,"locus YGL078C, strain dbp3, stronger effect = lower value",1.02
same,normalized growth,"locus YGL086W, strain mad1, stronger effect = lower value",1.01
same,normalized growth,"locus YGL167C, strain pmr1, stronger effect = lower value",1.03
same,normalized growth,"locus YGL173C, strain kem1, stronger effect = lower value",1.01
same,normalized growth,"locus YGL227W, strain vid30, stronger effect = lower value",1.02
same,normalized growth,"locus YGL240W, strain doc1, stronger effect = lower value",1.02
same,normalized growth,"locus YGL248W, strain PDE1, stronger effect = lower value",1
same,normalized growth,"locus YGL253W, strain hxk2, stronger effect = lower value",1.01
same,normalized growth,"locus YGR078C, strain PAC10, stronger effect = lower value",0.998
same,normalized growth,"locus YGR135W, strain pre9, stronger effect = lower value",1.01
same,normalized growth,"locus YGR229C, strain SMI1, stronger effect = lower value",0.989
same,normalized growth,"locus YGR252W, strain gcn5, stronger effect = lower value",0.996
same,normalized growth,"locus YHR013C, strain ard1, stronger effect = lower value",1.02
same,normalized growth,"locus YHR027C, strain rpn1, stronger effect = lower value",1.01
same,normalized growth,"locus YHR030C, strain SLT2, stronger effect = lower value",1.01 and 0.977
same,normalized growth,"locus YHR079C, strain IRE1 (second series), stronger effect = lower value",1.01
same,normalized growth,"locus YHR079C, strain IRE1, stronger effect = lower value",0.991
same,normalized growth,"locus YHR094C, strain hxt1, stronger effect = lower value",1.01
same,normalized growth,"locus YHR129C, strain ARP1, stronger effect = lower value",1.01
same,normalized growth,"locus YHR142W, strain chs7, stronger effect = lower value",1.02
same,normalized growth,"locus YHR200W, strain rpn10, stronger effect = lower value",1.02
same,normalized growth,"locus YIL066C, strain RNR3, stronger effect = lower value",1
same,normalized growth,"locus YIL073C, strain SPO22, stronger effect = lower value",1.05
same,normalized growth,"locus YIL125W, strain kgd1, stronger effect = lower value",1.01
same,normalized growth,"locus YIR030C, strain dcg1, stronger effect = lower value",1.03
same,normalized growth,"locus YJL092W, strain hpr5, stronger effect = lower value",1.03
same,normalized growth,"locus YJL095W, strain BCK1 (second series), stronger effect = lower value",1.02
same,normalized growth,"locus YJL095W, strain BCK1, stronger effect = lower value",1.02 and 0.996
same,normalized growth,"locus YJL115W, strain asf1, stronger effect = lower value",1.04
same,normalized growth,"locus YJL129C, strain trk1, stronger effect = lower value",1.04
same,normalized growth,"locus YJL134W, strain LCB3, stronger effect = lower value",1
same,normalized growth,"locus YJL154C, strain vps35, stronger effect = lower value",1.01
same,normalized growth,"locus YJL164C, strain tpk1, stronger effect = lower value",1.01
same,normalized growth,"locus YJL166W, strain qcr8, stronger effect = lower value",1.02
same,normalized growth,"locus YJL168C, strain set2, stronger effect = lower value",1.01
same,normalized growth,"locus YJL187C, strain SWE1 (second series), stronger effect = lower value",1.01
same,normalized growth,"locus YJL187C, strain SWE1, stronger effect = lower value",1.01
same,normalized growth,"locus YJR043C, strain POL32, stronger effect = lower value",0.998
same,normalized growth,"locus YJR066W, strain TOR1, stronger effect = lower value",0.944
